This passage reports growth results from PubChem BioAssay (NCI).

Molecules are shown by their SMILES. About 83,000 compounds went through this panel and 20% of them were active in at least one assay; those are over-represented in the sample as a whole.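 How to read the values: 0–100, growth inhibition (40 = 60% inhibited); 0, no net growth; -100 to 0, cell death (-40 = 40% of starting cells died; -100 = all dead).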 A number with no mark means an inactive call. The source made the active and inactive calls. Rule for the calls: active = growth percent below 10; inactive = the rest.

What all share (experiment): NCI-60 one-dose screen, 48 h (100 = growth as untreated, 0 = no growth, -100 = all killed)
The subject of one assay is NCI-H23 lung. Conditions: 10 µM unless noted.
A further assay relates to NCI-H226 lung. As to conditions: 10 µM unless noted.
The next assay has as its system NCI-H322M lung. As to conditions: 10 µM unless noted.
The subject of the next assay is HOP-62 NSCLC. As to conditions: 10 µM unless noted.
The next assay concerns NCI-H460 lung. Conditions: 10 µM unless noted.
Another assay concerns HOP-92 NSCLC. Conditions: 10 µM unless noted.
The subject of the next assay is NCI-H522 lung. As to conditions: 10 µM unless noted.
The next assay has as its system A549/ATCC NSCLC. As to conditions: 10 µM unless noted.
In another assay the test system is 786-0 renal. As to conditions: 10 µM unless noted.
The test system of another assay is DU-145 prostate. Conditions: 10 µM unless noted.
The next assay has as its system K-562 leukemia. Conditions: 10 µM unless noted.
In another assay the test system is MALME-3M melanoma. As to conditions: 10 µM unless noted.
The next assay concerns MDA-MB-231 breast. As to conditions: 10 µM unless noted.
In the next assay the test system is RXF 393 renal. As to conditions: 10 µM unless noted.
The test system of another assay is SF-268 CNS. Conditions: 10 µM unless noted.
Another assay has as its system SF-295 CNS. As to conditions: 10 µM unless noted.
In the next assay the test system is SF-539 CNS. As to conditions: 10 µM unless noted.
A further assay has as its system UACC-257 melanoma. Conditions: 10 µM.
A further assay concerns M14 melanoma. As to conditions: 10 µM unless noted.

Turning to `CN(c1ccc(Cl)cc1)S(=O)(=O)c1ccc(-c2cnc(C3CC3)o2)cc1`, the growth with NCI-H23 lung was 23.8%; in the assay on NCI-H226 lung it was 14.5%; in the assay with NCI-H322M lung, 55%; in the assay with HOP-62 NSCLC, 45.6%; in the assay on NCI-H460 lung, 8.85% (active); with HOP-92 NSCLC, 63.9%. In addition, the growth in the assay on NCI-H522 lung is 30.8%; in the assay with A549/ATCC NSCLC, 24.3%; in the assay with 786-0 renal it was 31.9%; with DU-145 prostate it was 15.9%; in the assay with K-562 leukemia, 10.4%; in the assay with MALME-3M melanoma, 77.8%. Further, the growth is 22.3% with MDA-MB-231 breast; 46.5% with RXF 393 renal; 40.2% with SF-268 CNS; 18% in the assay with SF-295 CNS; 10.4% in the assay with SF-539 CNS; 66.1% with UACC-257 melanoma. The growth in the assay on M14 melanoma was 24.9%.

As for `C=C1C(=O)O[C@@H]2C[C@@H](C)[C@H](OC)CC(=O)[C@](C)(OC(C)=O)C[C@H](OC(=O)/C(C)=C\C)[C@@H]12`, the growth in the assay on NCI-H23 lung was 70%; with NCI-H226 lung, 96.4%; in the assay with NCI-H322M lung it was 95.1%; in the assay on HOP-62 NSCLC, 89.5%; with NCI-H460 lung, 101%; in the assay with HOP-92 NSCLC, 85.1%. Moreover, the growth in the assay with NCI-H522 lung was -67.8% (active); with A549/ATCC NSCLC, 100%; in the assay on 786-0 renal it was 93%; with DU-145 prostate, 78.3%; in the assay with MALME-3M melanoma, 40.2%; with MDA-MB-231 breast, 36.7%. In addition, the growth in the assay with RXF 393 renal is 58.7%; in the assay on SF-268 CNS, 93.1%; in the assay on SF-295 CNS, 91.6%; with SF-539 CNS it was 71.4%; in the assay on UACC-257 melanoma it was 77.1%; in the assay with M14 melanoma it was 88.8%.

As for `CCCCCCNC(=O)Oc1ccc(/C(=C(/C)c2ccc(Cl)cc2)c2ccc(OCCN3CCCC3)cc2)cc1`, the growth in the assay with NCI-H23 lung was 48.3%; in the assay on NCI-H226 lung, 83.1%; in the assay on NCI-H322M lung it was 69.2%; with HOP-62 NSCLC, 65%; in the assay with NCI-H460 lung it was -57% (active); in the assay with HOP-92 NSCLC, 26%. Besides, the growth is 65.3% in the assay with NCI-H522 lung; 53.4% with A549/ATCC NSCLC; -28.8% (active) in the assay with 786-0 renal; 69.2% in the assay with DU-145 prostate; 6.52% (active) with K-562 leukemia; -70.8% (active) in the assay with MALME-3M melanoma. Moreover, the growth in the assay on MDA-MB-231 breast was 30.6%; with RXF 393 renal, 9.25% (active); in the assay on SF-268 CNS, 61.9%; in the assay on SF-295 CNS it was -32.7% (active); in the assay with SF-539 CNS it was -24.4% (active); in the assay on UACC-257 melanoma it was -16.5% (active). Further, the growth in the assay with M14 melanoma is -54.3% (active).

With `O=C1/C(=C/c2ccccc2[N+](=O)[O-])Oc2ccc(O)cc21`, the growth with NCI-H23 lung was 43.7%; in the assay with NCI-H226 lung, 78.6%; in the assay with NCI-H322M lung, 79.8%; in the assay with HOP-62 NSCLC, 78.3%; in the assay with NCI-H460 lung it was 72.3%; with HOP-92 NSCLC, 80%. Moreover, the growth with NCI-H522 lung was -5.14% (active); in the assay on A549/ATCC NSCLC, 84.8%; in the assay with 786-0 renal, 46.3%; in the assay on DU-145 prostate it was 29.8%; in the assay on K-562 leukemia it was 4.21% (active); in the assay on MALME-3M melanoma, 47.8%. The growth in the assay on MDA-MB-231 breast is 30.2%; with RXF 393 renal, 12.3%; in the assay on SF-268 CNS, 78.5%; in the assay on SF-295 CNS it was 88.9%; with SF-539 CNS it was 15.2%; with UACC-257 melanoma, 60.3%. Further, the growth in the assay on M14 melanoma was 54.9%.

`COc1cc(NC2=C(Cl)C(=O)c3nc(C)ccc3C2=O)cc(OC)c1`: the growth in the assay on NCI-H23 lung is -55.6% (active); with NCI-H226 lung, 68.6%; in the assay on NCI-H322M lung, 89.8%; in the assay with HOP-62 NSCLC, 0.846% (active); with NCI-H460 lung, 2.02% (active); with HOP-92 NSCLC, -12.2% (active). Moreover, the growth with NCI-H522 lung is -80.6% (active); in the assay with A549/ATCC NSCLC, 42.4%; with 786-0 renal, -59.5% (active); with DU-145 prostate, -93% (active); in the assay with K-562 leukemia it was 4.73% (active); with MALME-3M melanoma it was -89.4% (active). For the same molecule, the growth in the assay with MDA-MB-231 breast was -28.6% (active); in the assay with RXF 393 renal, -97.2% (active); in the assay with SF-268 CNS it was 37%; in the assay with SF-295 CNS it was 51.6%; in the assay on SF-539 CNS it was -30.9% (active); with UACC-257 melanoma, -92% (active). Further, in the assay on M14 melanoma, the growth was -96% (active).

`CN(C)CCn1c2ccc(N)cc2c2nc3ccccc3nc21`: the growth with NCI-H23 lung is 28.2%; in the assay with NCI-H226 lung, 34.3%; with NCI-H322M lung it was 34.7%; with HOP-62 NSCLC, 31.5%; in the assay on NCI-H460 lung, 6.26% (active); with HOP-92 NSCLC, 47.7%. Moreover, the growth in the assay on NCI-H522 lung is 30.1%; in the assay on A549/ATCC NSCLC it was 25.8%; with 786-0 renal, 35.6%; with DU-145 prostate, 25.3%; in the assay on K-562 leukemia, 13.7%; in the assay on MALME-3M melanoma, 44.1%. Also, the growth is 32.7% in the assay on MDA-MB-231 breast; 35.4% in the assay with RXF 393 renal; 43.4% in the assay with SF-268 CNS; 32.3% in the assay on SF-295 CNS; 21.3% with SF-539 CNS; 38.4% in the assay with UACC-257 melanoma. Further, the growth with M14 melanoma is 35.9%.

Turning to `CSc1nccc(-c2c(-c3ccc(F)c(OCc4ccc(F)cc4)c3)nc3sccn23)n1`, the growth was 60.2% in the assay on NCI-H23 lung; 76.6% in the assay on NCI-H226 lung; 91.3% in the assay on NCI-H322M lung; 104% in the assay on HOP-62 NSCLC; 89.8% in the assay on NCI-H460 lung; 54.5% with HOP-92 NSCLC. Further, the growth was 66.7% in the assay on NCI-H522 lung; 78.7% with A549/ATCC NSCLC; 74.4% in the assay with 786-0 renal; 88.5% with DU-145 prostate; 59.7% with K-562 leukemia; 104% with MALME-3M melanoma. For the same molecule, the growth was 65.8% in the assay on MDA-MB-231 breast; 84% in the assay on RXF 393 renal; 83.9% in the assay with SF-268 CNS; 80.3% in the assay with SF-295 CNS; 73.3% with SF-539 CNS; 64.4% with UACC-257 melanoma. In the assay on M14 melanoma, the growth is 89%.

Regarding `CS(=O)c1nccc(-c2c(-c3ccc(F)c(OCCc4ccc(F)cc4)c3)nc3sccn23)n1` (stereo unspecified), the growth in the assay with NCI-H23 lung was 7.95% (active); with NCI-H226 lung it was 111%; in the assay with NCI-H322M lung, 65.4%; with HOP-62 NSCLC it was 99.7%; in the assay with NCI-H460 lung it was 59.1%; with HOP-92 NSCLC, 47.1%. Moreover, the growth in the assay with NCI-H522 lung was -61.7% (active); with A549/ATCC NSCLC, 101%; with 786-0 renal it was 95.3%; in the assay with DU-145 prostate, 1.03% (active); in the assay on K-562 leukemia, 7.91% (active); in the assay on MALME-3M melanoma it was 55.6%. Further, the growth is 45% in the assay on MDA-MB-231 breast; 60.9% in the assay with RXF 393 renal; 93.3% in the assay on SF-268 CNS; 98.3% in the assay with SF-295 CNS; 91.2% in the assay on SF-539 CNS; -0.163% (active) in the assay with UACC-257 melanoma. Moreover, in the assay with M14 melanoma, the growth is 67.6%.
